Screens from PubChem BioAssay.
Shown are actives, neighbours in structure and some others; about 3.3% of the full set was active somewhere.
ERb coact inh – blocks coactivator binding to human estrogen receptor beta; inhibition, % at 25.6 µM; Q92731; AID 633; 86,000 tested, 1.3% active; TR-FRET ER-beta LBD / SRC1-Cy5 peptide binding; receptor agonist-loaded with 1 µM estradiol;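 active = compounds whose percent inhibition of the receptor-coactivator binding signal exceeds about 50% in the single-dose screen, limit read from the data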;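 note: 0% = receptor plus peptide wells without compound and 100% = peptide-only wells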
ERa SRC1 inh – ER-alpha (human) coactivator binding inhibition | TR-FRET ER-alpha LBD / SRC-1 peptide, estradiol-bound | 86,000 tested, 1.7% active | inhibition, % at 25.6 µM | P03372 | AID 629; in the data active = inhibition above about 50%;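 note: 0% = receptor plus peptide control and 100% = peptide only without receptor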
FAK blocker – FAK (human) kinase inhibition; 97,000 tested, 0.84% active; inhibition, %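 (tested at 7 µM)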; Q05397; AID 727; biochemical FAK kinase activity assay; in the data active = inhibition above about 19%;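 note: 0% = DMSO and 100% = reference compound high control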
Target sequence (Q05397 whole entry, looked up): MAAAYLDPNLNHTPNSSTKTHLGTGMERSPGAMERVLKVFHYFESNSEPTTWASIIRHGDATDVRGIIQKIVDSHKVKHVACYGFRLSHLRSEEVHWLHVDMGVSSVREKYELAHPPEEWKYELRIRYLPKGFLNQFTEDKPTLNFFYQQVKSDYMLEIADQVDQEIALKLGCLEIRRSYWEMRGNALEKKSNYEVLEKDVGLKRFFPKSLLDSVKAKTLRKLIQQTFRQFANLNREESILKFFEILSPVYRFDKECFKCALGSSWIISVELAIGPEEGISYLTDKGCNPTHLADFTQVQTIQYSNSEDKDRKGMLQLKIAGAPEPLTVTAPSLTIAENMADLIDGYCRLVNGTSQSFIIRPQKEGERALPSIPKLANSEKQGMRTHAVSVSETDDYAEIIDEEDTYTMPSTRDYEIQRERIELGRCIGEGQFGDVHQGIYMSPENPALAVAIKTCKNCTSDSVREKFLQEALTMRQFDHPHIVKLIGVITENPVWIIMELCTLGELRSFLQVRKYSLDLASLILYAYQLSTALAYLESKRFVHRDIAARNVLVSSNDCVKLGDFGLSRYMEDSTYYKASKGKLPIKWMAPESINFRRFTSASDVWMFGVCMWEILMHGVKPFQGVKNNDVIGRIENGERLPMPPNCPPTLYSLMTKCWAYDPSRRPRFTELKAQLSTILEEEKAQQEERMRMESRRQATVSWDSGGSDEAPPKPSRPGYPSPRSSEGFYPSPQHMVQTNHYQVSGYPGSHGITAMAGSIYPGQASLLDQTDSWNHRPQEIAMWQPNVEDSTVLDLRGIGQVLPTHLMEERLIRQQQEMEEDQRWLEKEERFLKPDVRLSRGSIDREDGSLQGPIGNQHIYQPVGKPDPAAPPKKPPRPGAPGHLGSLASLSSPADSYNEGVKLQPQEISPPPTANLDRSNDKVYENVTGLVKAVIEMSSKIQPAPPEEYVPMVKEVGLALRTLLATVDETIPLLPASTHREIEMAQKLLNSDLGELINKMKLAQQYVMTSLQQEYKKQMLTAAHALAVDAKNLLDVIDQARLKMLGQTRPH
Smad3 FoxH1 inh – Smad3 (human) transcription factor binding inhibition | P84022 | TR-FRET Smad3/Dy647-FoxH1 peptide binding, europium anti-His | inhibition, % at 25 µM | 88,000 tested, 0.29% active | AID 630;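 active = compounds that reduce the energy-transfer binding signal between the protein and its labelled peptide by more than half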;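 note: 0% = Smad3 plus labelled peptide maximal FRET and 100% = peptide-only background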
ERa SRC1 pot – ER-alpha (human) coactivator binding potentiation | P03372 | TR-FRET ERalpha-LBD/SRC-Cy5 coactivator binding, 2 h; 100 = basal binding, no effect | coactivator binding (% of control), % at 25.6 µM | 86,000 tested, 1.3% active | AID 639; in the data active = activity above about 200%;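 note: binding measured in presence of low estradiol as agonist stimulus; 0% = peptide alone without receptor and 100% = receptor with peptide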
Starred values were filed as active, the others as inactive; / = no result shown; [ ] = dose if it differs, or a comment.

SMILES	ERb coact inh	ERa SRC1 inh	FAK blocker	Smad3 FoxH1 inh	ERa SRC1 pot
Cc1nn(CC(=O)NCc2cccc3ccccc23)c(=O)c2ccccc12	-9	-27	1	-8	257*[fluorescence artefact?]
CCCc1cc(COC)c(C#N)c(=O)[nH]1	/	/	/	7	/
O=C(Cn1ncn2c(cc3ccccc32)c1=O)NCc1ccco1	38	57*[fluorescence artefact?]	4	8	95
COc1ccccc1OC1=NS(=O)(=O)c2ccccc21	3	78*[fluorescence artefact?]	4	16	16
CCOC(=O)c1sc(=NC(=O)c2cc(OC)c(OC)c(OC)c2)n(C)c1C	21	17	-3	10	208*
CCn1c(SCC(=O)O)nc2sc3c(c2c1=O)CCC3	91*[fluorescence artefact?]	91*[fluorescence artefact?]	-1	16	6
CCOc1cccc2sc(NC(=O)c3ccc(Br)s3)nc12	48	45	-209	-370	433*[fluorescence artefact?]
CCN1C2=C(C(=O)CCC2)C(c2ccc(O)c(Br)c2)C2=C1CCCC2=O	60*	56*[fluorescence artefact?]	4	-3	59
COc1cc2c(=O)n(Cc3ccco3)c(=O)n(CC(=O)c3ccc(Br)cc3)c2cc1OC	48	-22	/	1	124
N#CCSc1nnc2sc3ccccc3n12	9	87*[fluorescence artefact?]	0	-6	65
O=C(O)[C@@H]1[C@H](C(=O)Nc2cccc3cccnc23)[C@@H]2CC[C@H]1O2	/	/	/	98*	/
NC(=O)c1oc2ccccc2c1NC(=O)c1nc2ccccc2s1	26	22	-4	6	493*
COc1ccc(C2=NOC(C(=O)NCc3ccc(F)cc3)C2)cc1OC (stereo not given)	34	70*[fluorescence artefact?]	2	6	67
CCCCc1cc2c(c(NC(=O)CC)n1)c(=O)oc1ccccc12	40	62*[fluorescence artefact?]	0	-4	121
CCCn1cc(SCC(=O)NCc2ccc3c(c2)OCO3)c2ccccc21	-6	-6	-6	-1	107
Cn1c(=O)cc(SCC(=O)Nc2cccnc2)c2ccccc21	-10	5	-5	13	264*[fluorescence artefact?]
O[C@@H]1[C@@H](OCc2ccccc2)OC[C@H](O)[C@H]1O	/	/	/	14	/
COc1ccc(NC(=O)CN(c2ccccc2)S(=O)(=O)N(C)C)cc1OC	57*	63*[fluorescence artefact?]	0	-8	69
CCOC(=O)c1c(C)oc2ccc(NS(=O)(=O)c3ccc4c5c(cccc35)C(=O)N4)cc12	65*[fluorescence artefact?]	67*[fluorescence artefact?]	10	8	52
CC(=O)Nc1nc(C=C(Cl)Cl)cs1	61*[fluorescence artefact?]	65*	/	7	15
Cc1ccc(C)n1-c1ccc(C(=O)O)cc1	46	54*[fluorescence artefact?]	-1	29	19
O=C(NCC1CCCO1)c1cc(-c2ccco2)nc2ccccc12 (stereo not given)	75*[fluorescence artefact?]	69*[fluorescence artefact?]	1	10	43
Cn1c(=O)c(C(=O)Nc2ccccn2)c(O)c2ccccc21	10	-5	4	24	286*[fluorescence artefact?]
CC(C)NC(=O)CSc1nc(-c2cccs2)cc(-c2ccccc2)c1C#N	7	11	-25	-36	255*
CCOC(=O)Cc1csc(NC(=O)c2ccc(Br)s2)n1	-2	-2	1	2	117
SMILES	ERb coact inh	ERa SRC1 inh	FAK blocker	Smad3 FoxH1 inh	ERa SRC1 pot
O=C(Cn1nnc(-c2ccccc2)n1)NCc1ccco1	1	5	-2	1	87
Cc1ccc(-n2c(C)nc3oc4ccccc4c(=O)c3c2=O)cc1	94*[fluorescence artefact?]	91*[fluorescence artefact?]	8	4	36
Cc1ccccc1C(=O)Nc1cccc(NC(=O)Cn2cnc3c(=O)n(C)c(=O)n(C)c32)c1	-6	-7	2	10	115
CCn1cc(SCC(=O)NCc2ccc3c(c2)OCO3)c2ccccc21	53*	-5	/	5	111
Cc1ccc(C)c2[nH]c(=O)c(C(c3nnnn3CCc3ccccc3)N3CCOCC3)cc12 (stereo not given)	7	1	4	-5	102
COC(=O)c1sc2nc(CSc3nc4ccc(C)cc4[nH]3)[nH]c(=O)c2c1C	20	30	1	7	64
Nn1c(Nc2ccccc2)nc2ccccc2c1=O	2	-2	9	-4	124
O=C(Nc1ccccc1)Nc1ccc2snnc2c1	-109	-111	1	5	163
COc1ccc(C[C@@H]2C(=O)N[C@H](C)C(=O)N(C)[C@@H]3Cc4ccc(cc4)Oc4cc(ccc4O)C[C@@H](C(=O)N[C@@H](C)C(=O)N[C@H](C)C(=O)N2C)N(C)C3=O)cc1	/	/	/	11	/
[O-][n+]1c(CN2CCCCC2)nc2cccc3c2c1-c1ccccc1-3	/	/	/	-10	/
NC1(C(=O)NC2(C(=O)O)CCCC2)CCCC1	/	/	/	-6	/
c1ccc(-c2ccc(C3=Nn4c(Cn5nnc6ccccc65)nnc4SC3)cc2)cc1	/	/	2	/	/
O=S(=O)(c1cccc(-c2nc3ccccc3s2)c1)N1CCOCC1	68*	-1	-1	15	100
NS(=O)(=O)c1cc2c(cc1Cl)NC=NS2(=O)=O	94*[fluorescence artefact?]	7	/	-3	96
Cc1csc(NC(=O)c2ccccc2[N+](=O)[O-])n1	/	/	-1	/	/
CCN1CCN(C(=O)c2ccc(NS(=O)(=O)c3ccccc3)cc2)CC1	4	-3	1	-5	109
O=C(O)CC(CNS(=O)(=O)c1ccccc1)c1ccccc1 (stereo not given)	-5	-4	/	-4	96
CC[C@H](C)[C@H](NC(=O)c1ccc(Cl)cc1)C(=O)OCC(=O)c1ccc2c(c1)NC(=O)CO2	-2	6	2	10	105
COc1ccc2[nH]c3nc(SCc4nnc(-c5ccc(C)cc5)o4)nnc3c2c1	64*[fluorescence artefact?]	81*	17	6	197
Cc1ccc(C2CC2C(=O)NNC(=S)Nc2ccc(Cl)cc2)cc1 (stereo not given)	-4	-6	1	3	93
Cc1ccc([C@@]2(C)CC/C(=N\N=C3/CC[C@](C)(c4ccc(C)c(C)c4)c4cc(C)c(C)cc43)c3cc(C)c(C)cc32)cc1C	/	/	/	9	/
O=c1c2c3nc4ccccc4nc3n(-c3cccc(F)c3)c2ncn1Cc1ccc2c(c1)OCO2	61*[fluorescence artefact?]	82*[fluorescence artefact?]	/	2	76
COCN(C#N)c1nc(OC)nc(OC)n1	55*[fluorescence artefact?]	10	/	-12	110
CCOC(=O)/C(C#N)=C1/SC(CCO)C(=O)N1c1ccccc1 (stereo not given)	17	11	23*	5	71
N#Cc1cc2c(nc1SCc1ccccc1)CCC2	59*[fluorescence artefact?]	55*[fluorescence artefact?]	3	52*[fluorescence artefact?]	283*[fluorescence artefact?]
SMILES	ERb coact inh	ERa SRC1 inh	FAK blocker	Smad3 FoxH1 inh	ERa SRC1 pot
CNC(=O)c1c(NC(=O)c2nc3ccccc3s2)sc2c1CCC2	53*	72*[fluorescence artefact?]	-3	4	61
CCOC(=O)c1c(NC(=O)CSc2nnc(-c3ccco3)o2)sc(C(C)=O)c1C	-3	10	-10	5	156
NNS(=O)(=O)c1cc(C(=O)O)cc(C(=O)O)c1	/	/	/	-4	/
Clc1ccc2c(c1)N(CCCN1CCCC13CCCCC3)c1ccccc1S2	/	/	/	1	/
Cc1cc(NC(=O)CSc2nc3sc4c(c3c(=O)n2C)CCCC4)no1	48	65*[fluorescence artefact?]	4	-2	82
N=c1c(C(=O)NCc2ccccc2)cc2c(=O)n3ccccc3nc2n1Cc1ccco1	47	71*[fluorescence artefact?]	6	11	68
CCC(Sc1nc2ccccc2c2nc3ccccc3n12)C(=O)NCc1ccco1 (stereo not given)	61*[fluorescence artefact?]	77*[fluorescence artefact?]	3	-2	247*[fluorescence artefact?]
CC1S/C(=C(\C#N)C(=O)NCc2ccco2)N(c2ccc(F)cc2)C1=O (stereo not given)	5	1	-2	-2	98
